Screening data (PubChem)
ATXN2 expr inh: Primary qHTS for Inhibitors of ATXN expression; HEK-293 ATXN2-luciferase reporter, luminescence, 24 h; Potency, µM (titrated, usually from 57 µM), inactives show at the highest dose activity change, negative = inhibition, hits mostly inhibitors; 0.72% of 360,000 active; also: % is scaled to controls: 0 for no effect and ±100 for the full control effect; nearly all actives have a fitted effect of over 55% in size
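qHTS (up to 57 uM final) was run with 24 h compound exposure of reporter cells at 37 °C. Each well was multiplexed: SteadyGlo luminescence measured ATXN2-luciferase expression after a fluorogenic Gly-Phe-AFC viability readout (25 uM final).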
ATXN viability: Viability Counterscreen for Primary qHTS for Inhibitors of ATXN expression; 0.49% of 400,000 active; S2 cells (HEK-293 line with an ATXN2-luciferase reporter) viability, CellTiter-Fluor protease fluorescence, 24 h; Potency, µM (titrated, usually from 56.7 µM), usual class: cytotoxic; also: nearly all actives have a fitted effect of over 40% in size
HepG2 tox-1: qHTS for Inhibitors of TGF-b: Cytotox Counterscreen. HepG2 CAGA-GFP viability, ATP luminescence, 18 h. Potency, µM (titrated, usually from 46.1 µM), for inactives: top-dose activity change, negative = cytotoxicity, most hits filed as cytotoxic. 0.76% of 410,000 active
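CellTiter-Glo luminescence gave cytotoxicity after 18 hours at 37 degrees C. The cells were HepG2 CAGA-GFP in 1% FBS DMEM, stimulated with 500 pg/mL TGF-beta after compound addition. %Activity was normalised to no-cell wells (complete cell-killing) and DMSO (no toxicity), and curves were fitted and classified.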
TGFb SMAD3 inh: qHTS for Inhibitors of TGF-b; HepG2 CAGA-GFP TGF-b/SMAD3 reporter, GFP fluorescence, 18 h; TGF-beta stimulated, 500 pg/mL final; Potency, µM (doses to about 46.1 µM), without a hit: top-dose activity, negative = inhibition, actives largely listed as inhibitors; 1.2% of 410,000 active; also: % is scaled to controls: 0 for no effect and ±100 for the full control effect; nearly all actives have a fitted effect of over 65% in size
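HEPG2 CAGA-GFP, 1000 cells/well; 2 h settle, 37 C; cpd via pin tool; TGF-b 500 pg/mL final; 18 h, 37 C; GFP imaging ex488/em500-530; %Activity normalised to -TGF-b and +DMSO controls; CRC fit, curve class.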
12-LOX inh: Primary qHTS assay for inhibitors of human arachidonate 12S-lipoxygenase (ALOX12): Round 2 | purified 12hLO, xylenol orange hydroperoxide absorbance | Potency, µM (top dose mostly 108 µM), without a hit: at the highest dose activity change, negative = inhibition, actives largely listed as inhibitors | 1.1% of 580,000 active; also: % is scaled to controls: 0 for no effect and ±100 for the full control effect
Target sequence (P18054 whole entry, looked up): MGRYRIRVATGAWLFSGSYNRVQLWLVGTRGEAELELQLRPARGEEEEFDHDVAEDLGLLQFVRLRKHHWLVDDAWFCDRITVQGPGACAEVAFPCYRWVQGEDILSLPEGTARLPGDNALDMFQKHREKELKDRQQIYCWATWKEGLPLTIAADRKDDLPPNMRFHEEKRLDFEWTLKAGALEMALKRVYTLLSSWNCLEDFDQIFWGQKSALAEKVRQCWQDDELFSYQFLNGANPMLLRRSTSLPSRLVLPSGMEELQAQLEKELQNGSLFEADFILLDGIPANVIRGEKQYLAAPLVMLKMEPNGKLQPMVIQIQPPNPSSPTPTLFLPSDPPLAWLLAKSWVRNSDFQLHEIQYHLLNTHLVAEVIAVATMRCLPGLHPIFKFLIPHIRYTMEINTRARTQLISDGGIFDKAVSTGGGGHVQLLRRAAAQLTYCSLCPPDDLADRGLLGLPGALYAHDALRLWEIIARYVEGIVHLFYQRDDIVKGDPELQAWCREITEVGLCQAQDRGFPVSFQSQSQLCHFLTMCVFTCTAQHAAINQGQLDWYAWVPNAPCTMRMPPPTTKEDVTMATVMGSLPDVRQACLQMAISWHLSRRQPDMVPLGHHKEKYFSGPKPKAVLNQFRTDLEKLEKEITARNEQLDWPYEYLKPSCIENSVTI
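Purified human 12hLO (150 nM final) in 25 mM Hepes, 0.01% Triton X-100, pH 7.0 was preincubated 15 min at room temperature with compound. Then 40 uM arachidonic acid was added, 30 min. Hydroperoxide was read by Fe-XO absorbance ratio 573/405 nm.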
TGFb confirm: qHTS for Inhibitors of TGF-b: Confirmation of Cherry Picks | shares compounds with TGFb SMAD3 inh | HepG2 CAGA-GFP TGF-b reporter, GFP fluorescence, 18 h; cells stimulated with TGF-beta, 500 pg/mL | AID 720534, 2013 | 63% of 1,600 active | Potency, µM (series often up to 46.1 µM), without a hit: at the highest dose activity, negative = inhibition, most hits filed as inhibitors; also: % is scaled to controls: 0 for no effect and ±100 for the full control effect; nearly all actives have a fitted effect of over 65% in size
HepG2 tox-2: qHTS for Inhibitors of TGF-b: Cytotox Counterscreen for Cherry Picks; shares compounds with TGFb SMAD3 inh; HepG2 CAGA-GFP viability, ATP luminescence, 18 h; cells stimulated with TGF-beta, 500 pg/mL; Potency, µM (titrated, usually from 46.1 µM), inactives show at the highest dose activity, negative = cytotoxicity, hits mostly inhibitors; 27% of 1,600 active; also: % is scaled to controls: 0 for no effect and ±100 for the full control effect; nearly all actives have a fitted effect of over 70% in size
TGFb CCL64 inh: qHTS for Inhibitors of TGF-b: CCL64 Cells Orthogonal Assay for Cherry Picks; shares compounds with TGFb SMAD3 inh; CCL64 CAGA-GFP reporter, TGF-b stimulated, GFP fluorescence, 18 h; Potency, µM (top dose mostly 46.1 µM), for inactives: at the top dose activity, negative = inhibition, usual class: inhibitors; 41% of 1,600 active; also: nearly all actives have a fitted effect of over 65% in size
TGFb COP inh: qHTS for Inhibitors of TGF-b: Hit Validation in HepG2 Cells using COP promoter. HepG2 COP-GFP TGF-b reporter, GFP fluorescence, 18 h; cells stimulated by added recombinant TGF-beta. AID 720537, 2013. shares compounds with TGFb SMAD3 inh. Potency, µM (top dose mostly 46.1 µM), for inactives: top-dose activity, negative = inhibition, usual class: inhibitors. 3% of 1,600 active; also: nearly all actives have a fitted effect of over 70% in size
* marks the source's active call; other numbers are inactive results; i = inactive; u = inconclusive; x = no result given; ! = not confirmed by another sample; [ ] = another dose, or the depositor's remark. This is a sample that favours compounds with a hit; in the whole collection about 2.7% have one here. Calls follow the shape of the dose curve; as a rule, active = well fitted curve in the direction sought with a large enough effect; inconclusive = small, poorly fitted or top-dose-only effect, or another doubt; inactive = no such curve, though single readings can be large; an effect the other way counts as inactive or inconclusive. Potency is read from the fitted curve at half-maximal effect.

SMILES	ATXN2 expr inh	ATXN viability	HepG2 tox-1	TGFb SMAD3 inh	12-LOX inh	TGFb confirm	HepG2 tox-2	TGFb CCL64 inh	TGFb COP inh
COc1ccccc1CCNC(=O)c1ccc(NC(=O)CC2SC(N3CCCC3)=NC2=O)cc1 (centres undefined)	-3.0%	i	-3.8%	7.3%	u	x	x	x	x
CC(C)C[C@@H]1NC(=O)[C@H](Cc2ccccc2)N(C)C(=O)[C@H](C)NC(=O)c2ccccc2NC(=O)[C@H](Cc2ccc(O)cc2)N(C)C1=O	u	i	-18.6%	-9.2%	14.1%	x	x	x	x
CCCCc1ccc(NC(=S)Nc2ccc(Nc3ccc(OC)cc3)cc2)cc1	-5.8%	i	-8.7%	8.91µM*	35.5µM*	23.1µM*	u	u	45.9%
CCc1ccc(NC(=O)c2ccc3c(c2)N(CC)C2CCCCN2C3=O)cc1 (centres undefined)	x	x	x	x	13.1%	x	x	x	x
CCOc1ccc(NC(=O)CSc2ncc(-c3ccc(F)cc3)n2Cc2ccco2)cc1	-23.8%	i	-24.7%	15.8µM*	28.2%	25.9µM*	u	u	38.7%
Cc1ccc(NC(=S)NCc2ccc(F)cc2)cc1	2.3%	i	-1.8%	1.6%	9.6%	x	x	x	x
Cc1ccc(NC(=O)c2cc(S(=O)(=O)NCCC3=CCCCC3)ccc2F)cc1	-14.4%	u	-9.1%	11.2µM*	-19.9%	18.4µM*	u	25.9µM*	35.8%
O=c1c2cn[nH]c2nc(SCc2ccccc2F)n1-c1ccc(Br)cc1	-34.1%	i	15.8µM*	10µM*	-9.5%	u	u	u	77.4%
COc1ccc2oc(=O)cc(CN3CCN(C(=O)c4cccc(C)c4)CC3)c2c1	x	x	x	x	31.1%	x	x	x	x
COc1ccc(NC(=O)C2=C(C)NC(=O)NC2c2cccc(OCc3ccccc3)c2)cc1 (centres undefined)	x	x	x	x	-10.0%	x	x	x	x
CCc1ccc(NC(=O)c2ccc(F)c(S(=O)(=O)N(CC)c3ccccc3)c2)cc1	-4.9%	i	4.8%	11.2%	-18.1%	x	x	x	x
COc1ccccc1-c1cc2nc(-c3ccccc3)cc(N3CCN(C(=O)c4ccoc4)CC3)n2n1	u	u	-29.7%	u	u	x	x	x	x
NCCCNc1nc(N)c([N+](=O)[O-])c(NC2CCCCC2)n1	x	i	-32.2%	5.01µM*	-18.8%	4.61µM*	u	5.8µM*	94.3%
CC1c2ccsc2CCN1CC(O)COc1ccc(-c2ccccc2)cc1 (centres undefined)	x	x	x	x	7.0%	x	x	x	x
COc1ccc(NS(=O)(=O)c2cccc(NC(=O)CCC(=O)c3ccc(Cl)cc3)c2)cc1	-15.5%	u	-23.0%	10µM*	-25.3%	16.4µM*	u	u	45.6%
C=C(C)CN(CC)C(=O)c1scnc1C	x	x	x	x	-50.6%	x	x	x	x
NC(=S)N/N=C\c1c(OCc2ccccc2Cl)ccc2ccccc12	u	i	-5.1%	6.31µM*	22.4µM*	5.8µM*	u	8.2µM*	34.3%
CC(O)c1cc2n(n1)CCCN(C(=O)CCc1cn3ccccc3n1)C2 (centres undefined)	x	x	x	x	33.5%	x	x	x	x
COc1ccc(-c2cc(-c3ccccc3)nc3c2COc2ccccc2-3)cc1	1.2%	i	-20.5%	-7.9%	-2.8%	x	x	x	x
CCOc1ccc(OCCC(=O)OCC(=O)Nc2c(C)cc(C)cc2Cl)cc1	x	x	x	x	-43.9%	x	x	x	x
COc1cc(NC(=O)C2Cc3ccccc3CN2S(C)(=O)=O)cc(OC)c1 (centres undefined)	-27.4%	i	25.3%	11.2µM*	51.2%	-20.7%	-6.5%	-21.0%	8.4%
CC(Oc1ccc(C(=O)c2ccccc2)cc1)C(=O)N1CCc2ccccc21 (centres undefined)	x	x	x	x	0.5%	x	x	x	x
CCN(c1ccccc1)S(=O)(=O)c1cc(C(=O)Nc2cccc(Cl)c2)ccc1F	-38.0%	u	-24.9%	10µM*	13.1%	9.2µM*	u	14.6µM*	57.9%
COc1ccccc1-n1cnc2cc(NCc3ccco3)ccc21	16.6%	u	-1.8%	8.91µM*	0.0%	13µM*	-3.7%	20.6µM*	-19.5%
CCCCC[C@H]1CN(CCc2ccccc2)C(=O)[C@@H]1CC(=O)NCc1ccc(OC)cc1	-28.1%	i	7.08µM*!	10µM*	-16.9%	u	-26.8%	u	28.4%
SMILES	ATXN2 expr inh	ATXN viability	HepG2 tox-1	TGFb SMAD3 inh	12-LOX inh	TGFb confirm	HepG2 tox-2	TGFb CCL64 inh	TGFb COP inh
CCCCn1c(=O)n(CC(=O)NCc2ccc(C)cc2)c(=O)c2c1ncn2Cc1ccco1	x	x	x	x	-12.3%	x	x	x	x
COc1cccc(-c2nc(NCc3cccnc3)c3ccccc3n2)c1O	-20.1%	i	-12.8%	-10.5%	-1.5%	x	x	x	x
CCCc1cc(=O)oc2cc(C)cc(OCC(=O)NCCCO)c12	x	x	x	x	-27.5%	x	x	x	x
COc1ccc(/C=C2\SC(=S)N(NS(=O)(=O)c3ccc(C)cc3)C2=O)c(OC)c1	8.0%	u	-8.6%	6.4%	u	x	x	x	x
O=C(NCc1ccc2c(c1)OCO2)c1nc(S(=O)(=O)Cc2ccccc2)ncc1Cl	u	u	-143.5%	10µM*	-3.6%	2.31µM*	3.66µM*	2.59µM*	23.1µM*
O=C1NCc2ccccc2CC12CCCN2CC1=CCCCC1 (centres undefined)	x	x	x	x	15.2%[6.33 µM]	x	x	x	x
CC(C)(C)c1ccc(S(=O)(=O)N2CCC(c3nc4ccc(Cl)cc4[nH]3)CC2)cc1	u	i	-27.8%	20µM*	4.4%	16.4µM*	u	u	46.1%
